Screens from PubChem BioAssay.
Sampled rows, rich in hits. Any-hit rate of the full collection: about 10%.
HP1b binding inh = inhibitors of HP1-beta chromodomain binding to methylated histone tails; AlphaScreen HP1-beta / biotin-H3K9me3 peptide binding; Potency, µM (doses to about 114 µM), for inactives: at the highest dose activity change, negative = inhibition, most hits filed as inhibitors; actives 0.56% (n = 390,000); also: nearly all actives have a fitted effect of over 70% in size
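HP1-beta protein (50 nM final) preincubated 30 min at room temperature with biotinylated H3(1-18)K9me3 peptide (50 nM) in PBS pH 7.4, 0.01% Tween-20, then compound added for 30 min. AlphaScreen streptavidin donor/nickel chelate acceptor beads (10 ug/mL final), 30 min dark, luminescence read.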
GLS inh = inhibitors of human glutaminase (GLS). GLS enzymatic activity, qHTS titration. Potency, µM (titrated, usually from 45.5 µM), without a hit: at the highest dose activity change, negative = inhibition, hits mostly inhibitors. O94925. actives 0.21% (n = 410,000); also: % is scaled to controls: 0 for no effect and ±100 for the full control effect
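Compounds were pin-transferred onto hKGA, after which L-glutamine (1 mM solution) and a detection mix of glutamate oxidase, HRP and Amplex Red were added. Initial and 30 min RT fluorescence reads were collected.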
G9a block = G9a (human) methyltransferase inhibition. Q96KQ7. G9a H3K9 monomethylation, AlphaScreen, 2 h. Potency, µM (doses to about 102 µM), for inactives: top-dose activity, negative = inhibition, most hits filed as inhibitors. actives 8.8% (n = 350,000); also: % is scaled to controls: 0 for no effect and ±100 for the full control effect; nearly all actives have a fitted effect of over 75% in size
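Readings reflect AlphaScreen signal from monomethyl-H3K9 antibody detection. HMT at 20 nM; substrate b-H3K9 500 nM; cofactor SAM 20 uM; 2 h RT reaction; compounds tested as titrations in qHTS with 15 min preincubation.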
L3MBTL1 inh-1 = L3MBTL1 (human) inhibition | Potency, µM (top dose mostly 57.1 µM), for the others: top-dose activity, negative = inhibition, actives largely listed as inhibitors | AlphaScreen L3MBTL1–H3K9me1 peptide binding | Q9Y468 | actives 0.66% (n = 230,000); also: % is scaled to controls: 0 for no effect and ±100 for the full control effect; nearly all actives have a fitted effect of over 60% in size
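Read-out is AlphaScreen signal from streptavidin donor and nickel chelate acceptor beads (10 ug/mL final each) bridging L3MBTL1 (50 nM) and biotinylated K9-monomethylated H3(1-15) peptide (75 nM), after 30 min compound exposure at room temperature.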
BAZ2B block = inhibitors of human BAZ2B bromodomain; Potency, µM (series often up to 114 µM), without a hit: at the top dose activity change, negative = inhibition, actives largely listed as inhibitors; AlphaScreen BAZ2B-H3K14Ac peptide displacement; AID 504333; actives 4.4% (n = 360,000); also: % is scaled to controls: 0 for no effect and ±100 for the full control effect; nearly all actives have a fitted effect of over 60% in size
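AlphaScreen displacement of biotin-H3(5-23)K14Ac peptide (50 nM final) from BAZ2B (50 nM final) in PBS pH 7.4, 0.01% Tween-20; complex preformed 30 min RT, then compounds (top 110 uM) 30 min RT, beads 20 min dark.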
JMJD2A Tudor inh = blocks the human JMJD2A Tudor domain | O75164 | AlphaScreen JMJD2A-Tudor / H3K4me3 peptide binding | Potency, µM (highest dose often 114 µM), for the others: top-dose activity change, negative = inhibition, hits mostly inhibitors | actives 4.4% (n = 390,000); also: % is scaled to controls: 0 for no effect and ±100 for the full control effect; nearly all actives have a fitted effect of over 50% in size
L3MBTL1 inh-2 = validation of human L3MBTL1 methyl-lysine binding inhibitors | shares compounds with L3MBTL1 inh-1 | L3MBTL1 methyl-lysine binding inhibition, biochemical qHTS | Potency, µM, most hits filed as inhibitors | actives 91% (n = 500); also: nearly all actives have a fitted effect of over 70% in size
AlphaScreen ctr2 = interferes with AlphaScreen signal in L3MBTL1 counterscreen. 500 tested, under 10 active. Potency, µM (titrated, usually from 57.1 µM), for inactives: top-dose activity change, negative = inhibition, usual class: inhibitors. AlphaScreen counterscreen, signal inhibition. shares compounds with L3MBTL1 inh-1; also: 0% is about no effect
* = called active by the depositor; ? = inconclusive; · = no result given; [ ] = dose if it differs, or a comment. Calls follow the shape of the dose curve; as a rule, active = well fitted curve in the direction sought with a large enough effect; inconclusive = small, poorly fitted or top-dose-only effect, or another doubt; inactive = no such curve, though single readings can be large; an effect the other way counts as inactive or inconclusive. Potency is read from the fitted curve at half-maximal effect.

SMILES	HP1b binding inh	GLS inh	G9a block	L3MBTL1 inh-1	BAZ2B block	JMJD2A Tudor inh	L3MBTL1 inh-2	AlphaScreen ctr2
COc1ccc(NC(=O)Cn2ncc(Cl)c(Cl)c2=O)cc1S(=O)(=O)N1CCOCC1	-1%	3%	-5%[59 µM]	14µM*	?	-26%	12*	23%
Cc1nnc(NC(=O)C2CCN(S(=O)(=O)c3ccc(F)c(Cl)c3)CC2)o1	34%	-11%	-40%	35µM*	32µM*	3.5µM*	?	-6%
Cc1ccccc1N=C1NC(=O)/C(=C/c2cccn2-c2cccc(C(=O)O)c2)S1	?	4%	28µM*	40µM*	40µM*	50µM*	4.2*	-21%
COc1cccc(C2=Nn3c(nnc3-c3ccc(OC)c(OC)c3)SC2)c1	·	·	·	·	·	-11%	·	·
N#C/C(=C\c1ccc(C(=O)O)cc1)c1nc2sc3c(c2c(=O)[nH]1)CCCC3	-33%	?	40µM*	22µM*	45µM*	?	11*	-24%
O=C(CSc1nc(-c2ccccc2)nc2ccc(F)cc12)Nc1ccc(C(=O)O)cc1	11%	3%	45µM*	40µM*	50µM*	35µM*	?	?
CCOC(=O)C1CCC(CN(Cc2ccc(Cl)cc2)S(=O)(=O)c2cc(Cl)cc(Cl)c2)CC1 (configuration not stated)	46%	-3%	10%[59 µM]	·	14%	-6%	·	·
COC(=O)C1=C(C)N(Cc2ccccc2)C(=NCc2cccc(C(F)(F)F)c2)N[C@H]1c1cccc(C(F)(F)F)c1	24%	1%	·	16%	-31%	-24%	·	·
c1ccc(SCCOCCN2CCc3ccccc3C2)cc1	13%[57 µM]	0%	-6%[59 µM]	9%	-16%	-11%	·	·
O=C(C(Cl)Cl)N1CCN(Cc2ccccc2)CC1	30%	-2%	-6%	-3%	-2%	6%	·	·
CCOc1ccccc1-n1nnnc1SCC(=O)NC(=O)NCc1ccco1	-1%	?	79µM*	25µM*	50µM*	?	21*	0%
O=S1(=O)Nc2c(ccc3cccnc23)-c2ccccc21	29%	-2%	-54%[59 µM]	11µM*	6.3µM*	5.6µM*	3*	9.5µM*
COc1cc2c(cc1OC)CN(Cc1nc3ccsc3c(=O)[nH]1)CC2	37%	-1%	?	25µM*	40µM*	?	21*	-3%
CC(C)C(=O)OCc1cc(=O)n2nc(C3CC3)sc2n1	55%	0%	7%[59 µM]	·	-30%	-33%	·	·
CONC(=O)C[C@@H](C#N)NC(=O)[C@@H]1CCCN1C(=O)[C@@H](NC(=O)c1ccc(N)c(Cl)c1)C(C)(C)C	·	·	·	·	·	-26%	·	·
COc1ccc2nc(-n3c(O)c(C4=c5ccccc5=NC4=O)[nH]c3=S)sc2c1	?	-14%	?	3.2µM*	13µM*	?	3.4*	?
CCOc1ccc(NC(=O)c2oc3ccccc3c2NC(=O)Cc2ccc(F)cc2)cc1	16%	-6%	7%[59 µM]	·	-10%	-18%	·	·
COc1cccc(NC(=O)Cn2c(=O)n(CC(=O)NCc3ccc(C)cc3)c(=O)c3sccc32)c1	3%	-6%	-27%[59 µM]	·	-12%	-14%	·	·
O=C(Nc1ccccc1C(=O)NC1CC1)c1ccc([N+](=O)[O-])o1	-22%	104%	?	32µM*	?	?	19*	9%
COc1ccc(NC(=O)CN(C)C(=O)c2cc3c(s2)CCC3)cc1	13µM*	-32%	13µM*	3.2µM*	6.3µM*	14µM*	0.75*	5%
CCn1c(SC(C)C(=O)O)nc2sc3c(c2c1=O)CCC3 (configuration not stated)	9%	-10%	?	28µM*	50µM*	89µM*	3.4*	2%
CN(C)C(=O)CN1C(=O)c2cccc3cccc1c23	35%	3%	·	33%	25%	1%	·	·
Cc1nc(N)sc1-c1csc(Nc2cccc(C(=O)O)c2)n1	-1%	-14%	45µM*	22µM*	50µM*	?	21*	4%
O=C(CSc1nnc(COc2ccccc2Cl)o1)NC(=O)NCc1ccco1	?	134%	50µM*	14µM*	40µM*	?	12*	-8%
O=C(Nc1ccc2nc(-c3ccco3)c(-c3ccco3)nc2c1)N1CCN(c2ccccn2)CC1	25µM*	-9%	2.5µM*	3.2µM*	?	?	3*	-1%
SMILES	HP1b binding inh	GLS inh	G9a block	L3MBTL1 inh-1	BAZ2B block	JMJD2A Tudor inh	L3MBTL1 inh-2	AlphaScreen ctr2
CS(=O)(=O)Nc1cccc(-c2ccc3ncnc(N4CCNCC4)c3c2)c1	·	·	9%[0.501 µM]	·	·	·	·	·
Cc1nc(-c2ccc(S(=O)(=O)N(Cc3ccccc3)C(C)C)cc2)co1	19%[57 µM]	1%	-2%[59 µM]	·	-20%	2%	·	·
CC(C)C[C@@H](NC(=O)[C@@H](COC(C)(C)C)NC(=O)[C@H](Cc1ccc(O)cc1)NC(=O)[C@@H](CO)NC(=O)[C@@H](Cc1c[nH]c2ccccc12)NC(=O)[C@@H](Cc1cnc[nH]1)NC(=O)[C@@H]1CCC(=O)N1)C(=O)N[C@H](CCCN=C(N)N)C(=O)N1CCC[C@H]1C(=O)NNC(N)=O	·	39%	·	·	·	·	·	·
O=C(OCC#CCSc1nnc(-c2cccc(F)c2)o1)c1ccc(F)cc1	·	·	·	·	·	59%	·	·
O=C(O)CCc1ccc(-c2cccs2)n1CCC(=O)O	28%	-4%	20µM*	4µM*	?	-29%	17*	-21%
Cc1cc(O)c(C(C)C)cc1NC(=O)c1ccccc1Cl	26%	14%	18%[59 µM]	-4%	2%	-7%	·	·
Cn1cnnc1SCC(=O)Nc1ncc([N+](=O)[O-])s1	?	149%	·	28µM*	·	28µM*	1.7*	0%
Cc1ccccc1Nc1nnc(SCC(=O)NC(=O)NCc2ccco2)s1	-5%	?	35µM*	28µM*	-37%	?	9.5*	8%
COC(=O)c1ccccc1NC(=O)CSc1c2c(nc3ccc(Cl)cc13)CCCC2	24%	7%	22%[59 µM]	·	·	-17%	·	·
CCOC(=O)CSc1nnc(NC(=O)c2ccco2)s1	19%	3%	16%	·	-17%	-7%	·	·
c1ccc(-c2nc(-c3ccncc3)n[nH]2)nc1	63%	-19%	·	3.2µM*	2.5µM*	2.8µM*	4.7*	-95%
COCCN=C1N[C@@H](c2cccc(C(F)(F)F)c2)C(C(=O)OC)=C(C)N1Cc1ccccc1	2%	-8%	?	7%	-11%	?	·	·
Cc1ccc(N=Nc2ccc(O)c3ncccc23)cc1	?	7%	?	40µM*	?	?	17*	?
